Chronic BCR inh = chronic active BCR signaling inhibition; ABC-DLBCL IkBa-CBG/CBR reporter, luminescence ratio, 4 h; Potency, µM (top dose mostly 46.1 µM), inactives show at the top dose activity change, negative = inhibition, hits mostly inhibitors; 340,000 tested, 0.05% active; active = well fitted inhibition curve with a large enough effect in the signal ratio, with a control signal flat, not every such curve was filed as active; inconclusive = small, poorly fitted or top-dose-only effect, or effect the other way, or a change in a side signal; the % refers to the signal ratio;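 also: potency is read from the fitted curve at half-maximal effect; plate controls were basal doxycycline-induced cells for no effect and cells given 10 µM MG132 for full effect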
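Cell line TMD8 (human ABC DLBCL), stably expressing tet-inducible CBG68-IkBa fusion and CBR; IMDM/0.5% FBS; cpd up to 46 uM; dox induction, 4 h, 37C/5% CO2; dual luminescence; green/red ratio; MG132 control.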
DT40 TDP1 CPT = DT40-hTDP1 cell growth loss with CPT. chicken DT40 Tdp1-/-;hTDP1 cells + 20 nM CPT, ATP luminescence, 48 h. Potency, µM (titrated, usually from 46.2 µM), for the others: at the highest dose activity change, negative = growth inhibition, hits mostly inhibitors. 420,000 tested, 12% active; also: potency is read from the fitted curve at half-maximal effect; % is scaled to controls: 0 for no effect and ±100 for the full control effect; nearly all actives have a fitted effect of over 55% in size
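Chicken DT40 Tdp1-/- cells stably complemented with human TDP1 were seeded at 400 cells/well in medium containing 20 nM camptothecin, exposed to pin-transferred compounds, and grown at 37 °C for at least 48 hr. Viability was read as ATP luminescence.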
SW480 rereplic = inducers of DNA re-replication in SW480 colon cancer cells. SW480 DNA re-replication, Hoechst DNA content imaging, 48 h. Potency, µM (series often up to 46.1 µM), for the others: top-dose re-replication activation, most hits filed as activators. 340,000 tested, 1.8% active. AID 624297; also: potency is read from the fitted curve at half-maximal effect; % of control where 0% means no effect; nearly all actives have a fitted effect of over 55% in size
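Cells (250 per well) received 23 nL compound or DMSO by pin tool and were kept 48 hr at 37 C, 5% CO2. Nuclei were then stained with Hoechst for 40 min and scanned for DNA content.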
TDP1 cell noCPT = qHTS for Inhibitors of human tyrosyl-DNA phosphodiesterase 1 (TDP1): qHTS in cells in absence of CPT | DT40 Tdp1-/- hTDP1 cells, no CPT, ATP luminescence, 48 h | Potency, µM (series often up to 46.2 µM), for the others: at the highest dose activity change, negative = growth inhibition, most hits filed as inhibitors | 420,000 tested, 15% active; also: potency is read from the fitted curve at half-maximal effect; % is scaled to controls: 0 for no effect and ±100 for the full control effect; nearly all actives have a fitted effect of over 55% in size
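Cells were dispensed at 400 per well, compounds added by pin tool, plates incubated ≥48 hr at 37 °C, then CellTiter-Glo added for 30 min at room temperature before luminescence reading. Line: DT40 Tdp1-/- complemented with hTDP1; camptothecin omitted.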
MCF10A rerep = DNA re-replication induction in MCF 10a cells; MCF 10A DNA re-replication, Hoechst nuclear intensity, 48 h; Potency, µM (highest dose often 46.1 µM), for inactives: top-dose activity, positive = re-replication, usual class: activators; 350,000 tested, 2.9% active; AID 624296; also: potency is read from the fitted curve at half-maximal effect; % of control where 0% means no effect; nearly all actives have a fitted effect of over 50% in size
IL-1B inflam inh = inflammasome signaling inhibition, IL-1 beta readout; THP-1 LPS/ATP IL-1B secretion, AlphaLISA, 16 h; active compounds read low; activity change, % at 57.5 µM; 360,000 tested, 4.7% active; in the data active = activity change below about -50%; inconclusive = mostly about -30% to -49%; also: % is scaled to controls: 0 for no effect and ±100 for the full control effect
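THP-1 cells pretreated 1 hr with compounds (up to 57.5 uM final), then stimulated with LPS (250 ng/mL final) plus ATP (1.25 mM final); secreted IL-1B measured by AlphaLISA after 16 hr, decreased signal indicating inhibition.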
* marks the source's active call; other numbers are inactive results; ? = inconclusive; · = no result given; [ ] = dose if it differs, or a comment. A selection: hits, their analogues and other compounds. The true share with any hit is near 19%. Unless noted, calls follow the shape of the dose curve; as a rule, active = well fitted curve in the direction sought with a large enough effect; inconclusive = small, poorly fitted or top-dose-only effect, or another doubt; inactive = no such curve, though single readings can be large; an effect the other way counts as inactive or inconclusive.

SMILES | Chronic BCR inh | DT40 TDP1 CPT | SW480 rereplic | TDP1 cell noCPT | MCF10A rerep | IL-1B inflam inh
CC(C)CC(=O)OCc1cc(=O)n2nc(C3CCCCC3)sc2n1 | · | -7% | · | ? | · | ·
O=c1[nH]c(/C=C\c2ccccc2F)nc(O)c1[N+](=O)[O-] | -1% | -2% | -2% | 6% | ? | -10
C#CCN(C[C@H]1[C@H](OC(=O)NCc2ccccc2F)[C@H](OC(=O)NCc2ccccc2F)C[C@H]2C(=O)N(c3ccccc3)C(=O)[C@@H]12)S(=O)(=O)c1ccc(C)cc1 | · | -13% | · | ? | · | -20
Cc1csc2nc(-c3cccc(NC(=O)c4ccccc4Cl)c3)cn12 | · | 18µM* | · | 18µM* | · | ·
CN1CCN(C(c2cccc(C(F)(F)F)c2)c2nnnn2Cc2ccccc2)CC1 (centres undefined) | 0% | -25% | 18% | ? | -5% | -54*
COc1ccc(NC(=O)CNC(=O)C2CCCCC2)cc1OC | 1% | -18% | 16% | ? | 9% | -6
Cc1cc(C(=O)NCc2nc(-c3cccc(NC(=O)c4ccccc4)c3)oc2C)nc(C)n1 | · | -4%[9.04 µM] | · | -18% | · | ·
Cc1cc(/C=c2/sc3nc4ccccc4n3c2=O)c(C)n1-c1ccccn1 | ? | ? | 8% | 18µM* | ? | -58*
CCC(=O)OCC(=O)C1(OC(=O)CC)C(C)CC2C3CCC4=CC(=O)C=CC4(C)C3(Cl)C(O)CC21C (centres undefined) | · | ? | · | -12% | · | ·
CCCCn1c(SCC(=O)N2CCC(C)CC2)nc2ccsc2c1=O | ? | ? | 2% | 15µM* | 12% | 7
Cc1ccc(C(C)C)c(Oc2cnccn2)c1 | 3% | -1% | -4% | 18% | -7% | 20
COc1ccc(CCN2CC(C(=O)N(C)Cc3c(C)n[nH]c3C)CCC2=O)cc1 (centres undefined) | 0% | -8% | -24% | 24% | 0% | 2
CCOC(=O)[C@]12CCC=C1N(Cc1ccc3c(c1)OCO3)C(=O)[C@H](CC(=O)NCc1cccc3ccccc13)C2 | · | ? | · | ? | · | -60*
Cn1c(SCc2ccccc2C#N)nnc1-c1ccncc1 | 7% | 2% | -4% | -6% | -11% | 18
O=[N+]([O-])c1nn(-c2ccc3c(c2)OCCO3)n(O)c1=NCCCO | -1% | 15µM* | 15% | 21µM* | 7% | 8
Cc1cccc(Nc2nc(NCCCN3CCOCC3)nc(N)c2[N+](=O)[O-])c1 | -2% | 16µM* | ? | 15µM* | ? | -80*
CSc1ccccc1NC(=S)N/N=C/c1cccn1Cc1cccc(C)c1 | -6% | 7% | ? | 10% | 0% | 46
COC(=O)CN1C(C(=O)c2ccccc2)=C(OC(=O)c2ccc(F)cc2)c2ccccc2S1(=O)=O | · | 16µM* | · | -23% | · | ·
COc1cccc(CNc2nc3cc(-c4ccc(C)cc4)sc3c(=O)n2C)c1OC | · | 16µM* | · | 18µM* | · | 85
COc1ccc(NC2CCCN(C(=O)c3ccccc3C(F)(F)F)C2)cc1 (centres undefined) | -4% | -20% | -2% | ? | 6% | 11
CCN(CC)S(=O)(=O)c1cc(C(=O)Oc2cccc(-c3cnc4ccccc4n3)c2)ccc1OC | 1% | ? | -3% | 21µM* | -9% | 16
COc1cccc(CNC(=O)Cn2c(=O)n3nc(-c4cccc(F)c4)nc3c3ccccc32)c1 | 20% | -6% | · | -13% | · | ·
CC(Nc1oc(-c2ccc(COc3ccccc3)o2)nc1C#N)c1ccccc1 (centres undefined) | · | 6.5µM* | · | 9.2µM* | · | ·
COc1c(CC=C(C)C)cc(C2CC(=O)c3c(O)cc(O)cc3O2)cc1CC=C(C)C (centres undefined) | ? | ? | -22% | ? | ? | ?
CCCc1nc2oc3c(OC)ncnc3c2c2c1COC(C)(C)C2 | -21% | ? | -9% | 21µM* | -6% | -8
SMILES | Chronic BCR inh | DT40 TDP1 CPT | SW480 rereplic | TDP1 cell noCPT | MCF10A rerep | IL-1B inflam inh
C[C@@H]1CCCCO[C@H](CN(C)Cc2ccc(C(=O)O)cc2)[C@H](C)CN([C@@H](C)CO)C(=O)c2cc(NC(=O)Nc3ccc(C(F)(F)F)cc3)ccc2O1 | · | -4% | · | -7% | · | 27
Cc1cccc(C)c1NC(=O)c1oc2ccc3c(c2c1C)C(=O)CC(C)(C)O3 | · | 16µM* | · | ? | · | ·
CCCC1OC(c2ccco2)OCC1CC (centres undefined) | · | -29% | 3% | -23% | 6% | -10
CCOc1ccc(N(CC(=O)NCc2ccc(F)cc2)C(=O)c2snc(C(N)=O)c2N)cc1 | -1% | 4% | ? | -14% | ? | 6
COc1cccc(NC(=O)c2oc3ccccc3c2NC(=O)c2cc3ccccc3o2)c1 | · | 13µM* | · | 18µM* | · | ·
CS(=O)(=O)c1nc(-c2ccccc2)cc(-c2ccccc2)c1C#N | -7% | 1.5µM* | 6.5µM* | 2.9µM* | 2.9µM* | -56*
Cc1cc(C)c2c(c1)/C(=N/NC(=O)c1cc(C)oc1C)CCC2 | ? | -23% | 2.9µM* | -26% | ? | -3
Cc1ccc(O)c(NC(=O)Cc2ccc3ccccc3c2)c1 | 9% | 5% | 3%[9.22 µM] | 8% | -19% | -65*
COc1ccccc1-c1cc(NCc2cnc(C)cn2)ncn1 | · | 14% | · | 6% | · | ·
CC(C)c1ccc(NC2CCCN(C(=O)c3n[nH]c4c3CCC4)C2)cc1 (centres undefined) | 4% | 18µM* | -28% | ? | 3% | ?
Cc1cc2n(n1)CCCN2C(=O)Nc1ccc(C)c(Cl)c1 | · | -3% | · | -21% | · | ·
Cn1c2ccccc2c(=O)c2ccc(NCCc3cccs3)cc21 | 0% | ? | -93%[9.22 µM] | ? | ? | 0
CN(C)CCNC(=O)COc1ccc(C23CC4CC(CC(C4)C2)C3)cc1 | -11% | 26µM* | ? | 21µM* | 16µM* | -59*
O=C(Nc1ccc(-c2csc(Nc3ccccc3)n2)cc1)c1cccc(C(F)(F)F)c1 | 5% | 2.9µM* | 13% | 4.1µM* | -15% | 116
COC(=O)C1=C(C)N(Cc2ccccc2)C(=O)N[C@H]1c1ccccc1 | -2% | ? | ? | -21% | ? | -23
